Reference: PubChem BioAssay AID588497 (NMMLSC, 2011)
The whole screen tested about 360,000 compounds, of which about 780 (0.22%) were called active. Not shown: some 4% with an inconclusive outcome. Only a selection was taken, and actives are over-represented in it overall. Unmarked numbers belong to inactive results. No stated cut-off is given here; in the data, active means inhibition above about 35% (passing the limit was not always enough); inconclusive means no clear call, values can overlap the other calls.

Tested on: Botulinum neurotoxin type F light chain protease (Clostridium botulinum)
Experiment: BoNT/F light chain protease inhibitors, primary screen, biochemical, flow cytometry, MLPCN library (AID 588497); further: plate controls were buffer without enzyme for full effect and enzyme alone for no effect
Conditions: Multiplex microsphere protease cleavage assay, at 10 µM, stronger effect = higher value

Row | SMILES | inhibition
1 | CCCn1nnc2sc3c(c2c1=O)CCC(C)C3 (configuration not stated) | -1.8%
2 | CCCCc1c(-c2ccc(Cl)cc2)ncn1CCc1ccccc1OC | 0.1%
3 | CN(C(=O)c1ccccn1)c1nnc(-c2ccccn2)s1 | 40.4% (active)
4 | Cc1ccc2nc(-c3ccco3)c(Cc3cccc(Cl)c3)n2c1 | 0%
5 | Cc1ccc(NS(=O)(=O)c2cc3c(cc2Br)NC(=O)CO3)cc1C | 0.3%
6 | O=C(Nc1nnc(C2CC2)s1)c1ccccn1 | -19.8%
7 | Nc1nc2c(Br)ccc(Br)c2cc1C(=O)NCCc1ccccc1 | -1%
8 | Cc1ccc(C(NC(=O)C2CCN(CCOc3ccc(Cl)cc3Cl)CC2)c2ccccn2)cc1 (configuration not stated) | 4.2%
9 | CC(NCC(=O)Nc1cc(Cl)cc(Cl)c1)c1ccccc1 (configuration not stated) | 2.2%
10 | COc1nc(NC2CCCCC2)nc(N2CCCCCC2)n1 | 8.2%
11 | CN(C(=O)C1CCOC1)c1nnc(-c2cccnc2)s1 (configuration not stated) | 6.9%
12 | CC(=O)c1cccc(-c2cnc3c(NC=O)cc(-c4ccccc4Oc4ccccc4)cn23)c1 | -5.9%
13 | Cc1c(NC(=O)c2coc(=O)c(Br)c2)c(=O)n(-c2ccccc2)n1C | 0.1%
14 | Cn1c(Nc2ccccc2)cc(=O)n(C)c1=O | 35.2% (active)
15 | c1ccc(Cc2c(-c3ccco3)nc3c4ccccc4ccn23)cc1 | 4.5%
16 | Cc1nc2c(OCc3ccc(Cl)cc3Cl)cccn2c1N(C)CC1CC1 | -6%
17 | COc1ccccc1-n1c(-c2cc(-c3ccco3)[nH]n2)n[nH]c1=S | 40.9% (active)
18 | COc1ccccc1CNC(=O)C1Cc2ccccc2C(=O)O1 (configuration not stated) | 40.9% (active)
19 | CC1(C(=O)NCc2cccc3ccccc23)CCN1Cc1ccc(-c2ccccc2)o1 (configuration not stated) | -9.6%
20 | CN(C(=O)CN1CCN(c2cc(-c3ccc(OCc4ccccc4)cc3)ncn2)CC1)c1ccccc1 | -2.5%
21 | Nc1ccccc1Sc1cc(Cl)nnc1Cl | 82.9% (active)
22 | COc1cccc(CNc2nc(NCc3ccccc3OC)nc3ccsc23)c1 | -10.7%
23 | c1ccc2c(c1)CCc1snnc1-2 | 40.3% (active)

Row | SMILES | inhibition
24 | Cc1ccc2[nH]cc(CCNC(=O)c3ccc([N+](=O)[O-])cc3)c2c1 | -0.3%
25 | COc1ccccc1CNC(=O)c1cc(-c2cc(Cl)ccc2C)n[nH]1 | -6.5%
26 | CN(C)c1ccc(/C=C2\NC(=S)N(Cc3ccccc3)C2=O)cc1 | 35.7% (active)
27 | C=CCOCCN(C)C1=NS(=O)(=O)c2ccccc21 | -7.4%
28 | CSCCC(c1nnnn1Cc1ccccc1)N1CCN(C/C=C/c2ccccc2)CC1 (configuration not stated) | -9.9%
29 | COc1ccc(-c2ccc(C(=O)NCCN3CCOCC3)c3occc23)c(C)c1 | -4.4%
30 | CN(C)C1CN(Cc2cn(Cc3ccccc3)nn2)S(=O)(=O)C1 (configuration not stated) | -1.7%
31 | CC(O)c1nc2c(c(=O)n(C)c(=O)n2C)n1C (configuration not stated) | 7.6%
32 | Cc1cccnc1C(NC(=O)C1CCN(Cc2ccc(Cl)c(Cl)c2)CC1)c1ccc(Cl)cc1 (configuration not stated) | -0.6%
33 | O=C(NCCc1ccc(Cl)cc1)C1CCCN1C(=O)NCc1ccccc1 (configuration not stated) | -20.3%
34 | CCOCCn1c(C(C)C)nc2ccccc21 | 2.9%
35 | O=C(Nc1nnc(CCc2ccccc2)s1)C1CCCO1 (configuration not stated) | 37% (active)
36 | Cc1cc(=O)oc2c3c(cc(OCC(=O)NCC(O)c4ccccc4)c12)OC(C)(C)CC3 (configuration not stated) | -2%
37 | CC(=O)Nc1ccc(CNc2nc(NCCN(C)C)nc3cc(-c4ccccc4)sc23)cc1 | -18.9%
38 | CC(C)Oc1cc(F)ccc1-c1cc(C(=O)Nc2cccc(Cl)c2)[nH]n1 | -7.1%
39 | C=CCC[C@@H](CCCCC)OC(=O)/C=C/[C@@H](O)[C@H](O)C[C@H](O)CC=C | 4.2%
40 | COC(=O)c1sccc1NC(=O)CCC1CCCC1 | 1.8%
41 | CN(CC(=O)Nc1ccc(Cl)cc1)C(=O)c1ccc(COc2ccccc2)cc1 | 8.6%
42 | O=C(CN1CCN(c2ccccc2O)CC1)NC(=O)NCc1ccccc1 | 69.8% (active)
43 | Cc1cc2nc(-c3ccc(Cl)cc3)c(Cc3cccc(F)c3)n2c(C)c1Br | -1.2%
44 | Cc1ccc(CC2(C)C(=O)Nc3ccc(OC(F)(F)F)cc32)cc1 (configuration not stated) | -5%
45 | CCC(c1nnnn1-c1ccc2c(c1)OCCO2)N1CCN(c2ccc(C(F)(F)F)cn2)CC1 (configuration not stated) | 6.4%
46 | CCN(CC)C(=O)CN(c1cccc(OC)c1)S(=O)(=O)c1ccc(C)cc1 | -9.7%

Row | SMILES | inhibition
47 | CCCCN(C=O)c1c(CC)nc2c(OCCC3CCCCC3)cccn12 | -1.8%
48 | Cc1ccc(CNC(=O)C2CCCN2C(=O)NCc2ccccc2)cc1 (configuration not stated) | 5.7%
49 | CCc1nc2ccc(C(=O)Nc3cccc(OC)c3)cn2c1N(CCC(C)C)CCN(C)C | 3%
50 | O=C(Cc1ccccc1[N+](=O)[O-])N1CCN(Cc2ccc3c(c2)OCO3)CC1 | -12.3%
51 | COc1ccc(-c2cc3nc(NCCOc4ccccc4)ccn3n2)cc1 | -7%
52 | CCn1cc(C(=O)NCC2COc3ccccc3O2)c2cc(OC)c(OC)cc2c1=O (configuration not stated) | -4.2%
53 | CCCN1C2CCCC1CC(NC(=O)c1cccc(OC)c1)C2 (configuration not stated) | 34.7% (active)
54 | CC(=O)Nc1cc(-c2ccccc2F)cn2c(-c3cccc(C(F)(F)F)c3)cnc12 | 1.3%
55 | CCc1c(C)nc(N2CCN(Cc3ccccc3)CC2)[nH]c1=O | 6.6%
56 | O=C1Nc2ccccc2NC(c2ccc3c(c2)OCO3)=C1N(Cc1ccc(F)cc1)C(=O)c1ccco1 | -0.6%
57 | CC(C)Cc1nnc(NC(=O)CCNC(=O)c2ccccc2Cl)s1 | -5.1%
58 | CCOc1ccc(CNC(=O)C2CCCN(c3nnc(C)c4c(C)n(-c5ccccc5)nc34)C2)cc1 (configuration not stated) | 10.7%
59 | COc1ccc(-n2c(-c3ccc(Cl)cc3)n[nH]c2=S)c(OC)c1 | -4.7%
60 | CC(=O)Nc1cc(-c2ccccc2N(C)C)cn2c(-c3ccc(F)c(Cl)c3)cnc12 | -0.7%
61 | NC(c1csc(NC(=O)Nc2ccccc2Oc2ccccc2)n1)c1ccccc1Cl (configuration not stated) | -12.1%
62 | CCCc1c(-c2ccccc2F)ncn1Cc1ccccc1OC | -10.4%
63 | CC1(Cc2ccccc2C#N)C(=O)Nc2ccc(-c3ccc4[nH]ccc4c3)cc21 (configuration not stated) | -3.4%
64 | O=C1NC[C@H](Cc2ccc(O)cc2)N(C[C@H]2CCCN2C[C@H](Cc2ccccc2)N2C[C@H](Cc3ccccc3)N(CCc3ccccc3)C(=O)C2=O)C1=O | -3.4%
65 | CC(=O)c1ccc(-c2cnc3c(NC=O)cc(-c4cccc(NS(C)(=O)=O)c4)cn23)cc1 | 3%
66 | C=CCn1c(SCc2c(C)noc2C)nc2sc3c(c2c1=O)CCC(C)C3 (configuration not stated) | -1.6%
67 | CN1CCN(c2ccc(NC(=O)c3cc(Cl)c4c(c3)OCCO4)cc2)CC1 | -0.9%
68 | NNC(=O)CNC(c1ccccc1)c1cc(Cl)ccc1NC(=O)c1ccccc1 (configuration not stated) | 43.2% (active)
69 | CCCCCc1c(C)nc(N2CCN(Cc3ccc4c(c3)OCO4)CC2)[nH]c1=O | 39.2% (active)

Row | SMILES | inhibition
70 | CCCCCc1c(Cc2ccccc2)ncn1CCc1ccccc1OC | -7%
71 | CC(C)(C)CC(=O)Nc1nc(C(N)Cc2ccc(C(F)(F)F)cc2)cs1 (configuration not stated) | -15.5%
72 | O=C(c1snnc1-c1ccccc1)N1CCOCC1 | -9%
73 | CCCc1nc2c3ccccc3ccn2c1Cc1ccccc1C(F)(F)F | 1%
74 | Clc1nc(NC2CCCC2)nc(N2CCOCC2)n1 | 53.9% (active)
75 | CN(Cc1ccccc1F)c1cc2c(c3c1ccn3C)C1CCC2O1 (configuration not stated) | 3.2%
76 | COc1cccc(NC(=O)N2C3CCCC2CC(NC(C)=O)C3)c1 (configuration not stated) | 28.5%
77 | CCOc1ccc2[nH]c(=S)sc2c1 | 4.7%
78 | CC1(C)CC(=O)C=C(N2CCOCC2)C1 | -0.6%
79 | Cc1c(NC(=O)c2cccnc2)c(=O)n(-c2ccccc2)n1C | 58.9% (active)
80 | C[C@H]([C@@H](O)[C@@H](O)[C@@H](C)C(C)(C)C)[C@H]1CC[C@H]2C3CC[C@H]4C[C@H](OS(=O)(=O)O)[C@@H](OS(=O)(=O)O)C[C@]4(C)[C@H]3CC[C@]12C (some centres not stated) | 7.2%
81 | Cc1cc(Cl)ccc1-c1nc(NCCN(C)C)nc2ccsc12 | -4.9%
82 | CC1CCc2c(sc3nc4n(c(=O)c23)CCS4)C1 (configuration not stated) | 43.2% (active)
83 | CC1CN(Cc2ccccc2)C(=S)NC1=O (configuration not stated) | 0.1%
84 | CC(C)C[C@@H](COCc1ccc(Cl)cc1)N1CCN(C(=O)c2ccc(Cl)cc2Cl)CCC1=O | -2.4%
85 | OC(c1ccc(Cl)cc1)c1ncc(-c2ccc(Cl)cc2)[nH]1 (configuration not stated) | -8.9%
86 | C=CCN(CC=C)S(=O)(=O)c1ccc(C(=O)Nc2nc3c(s2)CCc2ccccc2-3)cc1 | -8.2%
87 | Cc1nc2c(OCc3ccc(Cl)cc3)cccn2c1N(C)Cc1cccs1 | -1.1%
88 | COc1ccc(Cl)cc1-c1cc(C(=O)Nc2cc(OC)c(OC)c(OC)c2)[nH]n1 | -0.6%
89 | COc1ccc(CCN(Cc2cc3cccc(C)c3[nH]c2=O)C(=O)N2CCCC2)cc1OC | -19.1%
90 | COc1cc2cc(CN(CCN3CCCC3)C(=O)Nc3ccccc3Cl)c(=O)[nH]c2cc1OC | 56.9% (active)
91 | CC(=O)c1cccc(NC(=O)N2CCCC2C(=O)NCCc2ccccc2)c1 (configuration not stated) | 35.3% (active)
92 | CC=CCn1c(SCCCc2ccccc2)nc2c1c(=O)[nH]c(=O)n2C | -3.4%
